Source: PubChem BioAssay AID1159580 (chemical genetic matrix, 2015)
Among all 5,500 compounds or so, about 2,000 (36%) were called active. Another 18% or so got no clear call; they are omitted. Cut-off read from the data, not from the text of the source: active = normalized growth mostly below about 0.91 (no sharp cut-off); inconclusive = no clear call, values can overlap the other calls; inactive = mostly above about 0.92. This is one part of the list.

Test: chemical genetic growth profiling, strain panel (AID 1159580);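 note: tested at 20 µM; growth read once vehicle control cultures reached saturation at 30 °C; 1 = growth at the plate median or of vehicle wells; lower values mean less growth of the strain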
Conditions: S. cerevisiae deletion strains, growth OD

Measured: normalized growth

O=C1c2ccccc2C(=O)c2sccc21
active: locus YAR019C, strain CDC15, stronger effect = lower value 0.556 | locus YBL105C, strain PKC1, stronger effect = lower value 0.778 | locus YBR135W, strain CKS1, stronger effect = lower value 0.716 | locus YBR136W, strain MEC1, stronger effect = lower value 0.718 | locus YBR160W, strain CDC28, stronger effect = lower value 0.75 | locus YDL017W, strain CDC7, stronger effect = lower value 0.72 | locus YDL028C, strain MPS1, stronger effect = lower value 0.749 | locus YDL101C, strain DUN1, stronger effect = lower value 0.466 | locus YDL108W, strain KIN28, stronger effect = lower value 0.752 | locus YDL132W, strain cdc53, stronger effect = lower value 0.674 | locus YDL214C, strain PRR2, stronger effect = lower value 0.233 | locus YDR052C, strain DBF4, stronger effect = lower value 0.646 | locus YDR054C, strain cdc34, stronger effect = lower value 0.556 | locus YDR226W, strain ADK1, stronger effect = lower value 0.751 | locus YDR477W, strain SNF1, stronger effect = lower value 0.209 | locus YER123W, strain YCK3, stronger effect = lower value 0.183 | locus YER133W, strain GLC7, stronger effect = lower value 0.225 | locus YFL009W, strain cdc4, stronger effect = lower value 0.59 | locus YFL029C, strain CAK1, stronger effect = lower value 0.4 | locus YFR003C, strain YPI1, stronger effect = lower value 0.694 | locus YFR019W, strain FAB1, stronger effect = lower value 0.171 | locus YFR028C, strain CDC14, stronger effect = lower value 0.649 | locus YGR040W, strain KSS1, stronger effect = lower value 0.182 | locus YGR052W, strain FMP48, stronger effect = lower value 0.156 | locus YGR092W, strain DBF2, stronger effect = lower value 0.152 | locus YHR030C, strain SLT2, stronger effect = lower value 0.157 | locus YHR079C, strain IRE1, stronger effect = lower value 0.211 | locus YHR082C, strain KSP1, stronger effect = lower value 0.204 | locus YHR205W, strain SCH9, stronger effect = lower value 0.124 | locus YIL147C, strain SLN1, stronger effect = lower value 0.669 | locus YJL095W, strain BCK1, stronger effect = lower value 0.154 | locus YJL128C, strain PBS2, stronger effect = lower value 0.595 | locus YJL157C, strain FAR1, stronger effect = lower value 0.227 | locus YJR016C, strain ILV3, stronger effect = lower value 0.483 | locus YJR066W, strain TOR1 (second series), stronger effect = lower value 0.147 | locus YJR066W, strain TOR1, stronger effect = lower value 0.15 | locus YKL048C, strain ELM1, stronger effect = lower value 0.33 | locus YKL067W, strain YNK1, stronger effect = lower value 0.272 | locus YKL101W, strain HSL1, stronger effect = lower value 0.209 | locus YKL193C, strain SDS22, stronger effect = lower value 0.498 | locus YKL203C, strain TOR2, stronger effect = lower value 0.158 | locus YLR113W, strain HOG1, stronger effect = lower value 0.303 | locus YLR133W, strain CKI1, stronger effect = lower value 0.196 | locus YLR403W, strain SFP1, stronger effect = lower value 0.154 | locus YML070W, strain DAK1, stronger effect = lower value 0.214 | locus YMR001C, strain CDC5, stronger effect = lower value 0.614 | locus YMR205C, strain PFK2 (second series), stronger effect = lower value 0.236 | locus YMR277W, strain FCP1, stronger effect = lower value 0.46 | locus YNL006W, strain LST8, stronger effect = lower value 0.593 | locus YNL020C, strain ARK1, stronger effect = lower value 0.183 | locus YNL161W, strain CBK1, stronger effect = lower value 0.636 | locus YNL183C, strain NPR1, stronger effect = lower value 0.161 | locus YNL207W, strain RIO2, stronger effect = lower value 0.473 | locus YNL222W, strain SSU72, stronger effect = lower value 0.634 | locus YNL307C, strain MCK1 (second series), stronger effect = lower value 0.16 | locus YOL078W, strain AVO1, stronger effect = lower value 0.511 | locus YOL136C, strain PFK27, stronger effect = lower value 0.192 | locus YOR061W, strain CKA2, stronger effect = lower value 0.244 | locus YOR119C, strain RIO1, stronger effect = lower value 0.221 | locus YOR231W, strain MKK1, stronger effect = lower value 0.206 | locus YOR329C, strain SCD5, stronger effect = lower value 0.579 | locus YPL031C, strain PHO85, stronger effect = lower value 0.184 | locus YPL153C, strain RAD53, stronger effect = lower value 0.207 | locus YPL204W, strain HRR25, stronger effect = lower value 0.198 | locus YPL209C, strain IPL1, stronger effect = lower value 0.684 | locus YPL256C, strain CLN2, stronger effect = lower value 0.223 | locus YPR025C, strain CCL1, stronger effect = lower value 0.705 | locus YPR106W, strain ISR1, stronger effect = lower value 0.601 | locus YPR111W, strain DBF20, stronger effect = lower value 0.691 | strain NNK1, stronger effect = lower value 0.305 | strain TSCII, stronger effect = lower value 0.527
